Test [1] addresses T1, Protein deacetylase HDAC6 (Homo sapiens) (UniProt Q9UBN7).
T1 sequence (whole entry): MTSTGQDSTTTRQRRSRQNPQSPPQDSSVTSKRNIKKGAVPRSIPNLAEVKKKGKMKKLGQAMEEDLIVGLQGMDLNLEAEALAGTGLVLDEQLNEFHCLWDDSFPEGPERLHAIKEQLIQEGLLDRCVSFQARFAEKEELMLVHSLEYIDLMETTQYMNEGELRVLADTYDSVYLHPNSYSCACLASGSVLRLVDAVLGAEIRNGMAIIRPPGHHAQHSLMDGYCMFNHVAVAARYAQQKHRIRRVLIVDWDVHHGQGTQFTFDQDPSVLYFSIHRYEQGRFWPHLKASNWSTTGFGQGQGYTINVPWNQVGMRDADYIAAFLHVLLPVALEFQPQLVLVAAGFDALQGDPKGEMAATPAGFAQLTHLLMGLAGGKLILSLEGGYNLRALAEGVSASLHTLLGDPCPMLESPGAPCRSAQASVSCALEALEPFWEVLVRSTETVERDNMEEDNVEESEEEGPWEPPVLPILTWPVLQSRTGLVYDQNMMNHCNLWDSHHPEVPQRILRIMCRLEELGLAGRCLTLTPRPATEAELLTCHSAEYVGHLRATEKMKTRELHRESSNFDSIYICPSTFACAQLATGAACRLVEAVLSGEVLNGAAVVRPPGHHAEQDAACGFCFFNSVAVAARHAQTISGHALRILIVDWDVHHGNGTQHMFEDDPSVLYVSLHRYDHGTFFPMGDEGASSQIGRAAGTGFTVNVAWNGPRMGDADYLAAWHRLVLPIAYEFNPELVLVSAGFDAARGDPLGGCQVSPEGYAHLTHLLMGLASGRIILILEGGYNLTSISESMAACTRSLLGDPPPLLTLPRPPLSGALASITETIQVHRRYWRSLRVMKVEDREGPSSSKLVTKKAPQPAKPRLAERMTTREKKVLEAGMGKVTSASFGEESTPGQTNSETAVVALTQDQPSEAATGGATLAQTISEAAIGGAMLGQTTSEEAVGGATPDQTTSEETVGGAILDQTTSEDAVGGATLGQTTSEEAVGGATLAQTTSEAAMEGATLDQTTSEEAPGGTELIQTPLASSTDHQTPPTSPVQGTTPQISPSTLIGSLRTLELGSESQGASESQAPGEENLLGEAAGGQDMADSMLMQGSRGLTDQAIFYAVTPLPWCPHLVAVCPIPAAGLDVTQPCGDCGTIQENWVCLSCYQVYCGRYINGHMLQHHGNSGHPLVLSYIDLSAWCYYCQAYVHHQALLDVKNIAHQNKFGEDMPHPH
As to conditions: at 10 µM.

Test [2] addresses Protein deacetylase HDAC6 (Homo sapiens) (UniProt Q9UBN7). Particulars: at 10 µM. This is another data set of the same source.

In all, about 5,600 compounds went through this assay and about 150 (2.7%) showed an effect of 50% or more. For the sample, strong results were picked, then their nearest neighbours and some compounds at random.

By inhibition is commonly meant the drop in the measured response relative to a control, in per cent.

In the case of `O=C(/C=C/c1ccc2ccc(C(F)(F)F)cc2n1)c1ccncc1`, the inhibition in test [1] is -2.03%. On to `CC(C)c1c2cc(-c3ccnc(N[C@H]4CC[C@H](NC5CCOCC5)CC4)n3)ccc2nn1C`, for which, in test [1], the inhibition came out at 1.08%. Same read-out and setting: the value for `CCOC(=O)Nc1ccc(NCc2c(C)cc(C)cc2C)cc1N` was -1.7%; that for `c1cc(-c2cnn3cc(-c4ccc(N5CCNCC5)cc4)cnc23)c2cccnc2c1` was -3.93%. On the same count and under the same terms, under `CS(=O)(=O)OC[C@H](O)[C@@H](O)COS(C)(=O)=O` stands 2%; under `CNC(=O)N(C)N=O`, -4.29%. Regarding `CC(=O)N(O)[C@@H]1c2cc(C#N)ccc2OC(C)(C)[C@H]1O`, the inhibition in test [1] came out at -2.08%.

Take `O=C(Nc1cccc(Cl)c1)c1ccccn1`: the inhibition in test [1] turned out to be 97.2%.

Turning to SEVELAMER HYDROCHLORIDE, CHEMBL1201492, the inhibition in test [2] is -4.03%.

`CC(C)(S)C(=O)N[C@@H](CS)C(=O)O`: the inhibition in test [1] amounted to 6.63%. The same measure, in the same setting: the value for `CCOC(=O)[C@H](CCc1ccccc1)N[C@@H](C)C(=O)N1Cc2cc(OC)c(OC)cc2C[C@H]1C(=O)O` was -3.25%; that for `Cc1cc(/C=c2/sc3nc4ccccc4n3c2=O)c(C)n1-c1ccccc1` was -1.28%; that for `O=C(O)CC1CC(c2ccccc2)=NO1` (stereo not given) was -4.54%. On the same count and under the same terms, under `COc1ccccc1OC(=O)c1ccccc1OC(C)=O` stands -4.29%; under `CC(C)OC(=O)Nc1cccc(Cl)c1`, -4.5%; under `NC1CCC(N[C@@H]2C[C@H]2c2ccccc2)CC1` (stereo not given in full), -0.23%.

Take `O=c1cc(-c2ccc(O)c(O)c2)oc2cc(O)cc(O)c12`: the inhibition in test [1] worked out at 51.1%.

Take `COCCN1CCC(C(=O)NO)(S(=O)(=O)c2ccc(Oc3ccc(OC(F)(F)F)cc3)cc2)CC1`: in test [1], the inhibition is 1.97%. With `C=CC(=O)N1CCC[C@@H](n2nc(-c3ccc(Oc4ccccc4)cc3)c3c(N)ncnc32)C1`, the inhibition in test [1] turned out to be 51%.

Regarding `Cc1c(NC(=O)c2cc3c(s2)CCCC3)cccc1-c1cn(C)c(=O)c(Nc2ccc(C3C(=O)N(C)CCN3C)cc2)n1` (racemic), the inhibition in test [1] came out at -2.69%. Still for that read-out and setting: the value for `Cc1nc2ccc(-n3ncc(C(=O)c4cc5ccccc5[nH]4)c3N)cc2[nH]1` was 95.7%. `Cc1ccc(S(=O)(=O)Nc2ccc3c(c2)c(C(=O)C(F)(F)F)cn3CC(=O)N[C@@H](CC(C)C)C(=O)O)cc1`: in test [1], the inhibition came to -4.82%. On to `Cn1c(/C=C/C(=O)NO)ccc1/C=C/C(=O)c1cccc(F)c1`, for which, in test [1], the inhibition was 76.3%.

Consider `CC/C(=C(/CC)c1ccc(OP(=O)(O)O)cc1)c1ccc(OP(=O)(O)O)cc1`, for which, in test [1], the inhibition was -0.19%. As to `O=[N+]([O-])c1cn2c(n1)OC[C@@H](OCc1ccc(-c3ccc(OC(F)(F)F)cc3)nc1)C2`, the inhibition in test [1] is 4.86%. On the same count and under the same terms, under `C[N+](C)(C)[C@@H](Cc1c[nH]c(=S)[nH]1)C(=O)[O-]` stands 0.31%. Same read-out and setting: the value for `CC(NC(=O)[C@@H](N)Cc1ccc(O)cc1)C(=O)NCC(=O)N(C)[C@@H](Cc1ccccc1)C(=O)N[C@H](CO)CC[S+](C)[O-]` (stereo in doubt) was 2.35%; that for `CSc1nc2ccc3nc(NC(=O)C(c4ccccc4)c4ccccc4)sc3c2s1` was -1.3%; that for `N=C(N)NC(=O)c1nc(Cl)c(N)nc1N` was -8.95%. On the same count and under the same terms, under `CC(=O)Nc1ccc(OC(C)=O)cc1` stands -1.45%. For the compound `O=C(Nc1ccc(Br)cc1)c1cc(Br)cc(Br)c1O`, the inhibition in test [1] stood at 47.3%. Still for that read-out and setting: the value for `COc1cc(CNC(=O)CCCC/C=C/C(C)C)ccc1O` was -2.58%; that for `CC(C)(C)c1ccc(O)cc1` was -5.54%.

Take `CS(=O)(=O)Nc1ccc(-c2coc3cc(OCc4cccc(C(=O)O)c4)ccc3c2=O)cc1`: the inhibition in test [1] stood at 57.5%. Consider `CCCCCCCCC(=O)N[C@H](CN1CCCC1)[C@H](O)c1ccc2c(c1)OCCO2`, for which the inhibition in test [1] is 6.86%.

`CC(C)c1ccc(C(=O)c2cccs2)c(SCCCCCCCCN(C)C)n1`: in test [1], the inhibition is 3.78%. Same read-out and setting: the value for `C[C@H](N/C(=N/C#N)Nc1cccc2ncccc12)c1ccccc1` was -5.84%; that for `Cc1cc(/C=C2\SC(=O)N(c3ccccc3)C2=O)c(C)n1-c1cccnc1` was 66.1%. For `C=C1C(=O)O[C@@H]2[C@H]3C(C)=CC[C@@]34O[C@@]4(C)CC[C@@H]12`, the inhibition in test [1] amounted to 4.41%.

Turning to `CNc1nc(C)nc(N[C@H]2CCC[C@@H](C(=O)NCc3ccc(C#N)cc3C(F)(F)F)C2)n1`, the inhibition in test [1] is -6.75%. The same measure, in the same setting: the value for `C[C@H]1O[C@@H](O[C@H]2CC[C@@]3(C)[C@H](CC[C@@H]4[C@@H]3C[C@@H](O)[C@]3(C)[C@@H](C5=CC(=O)OC5)CC[C@]43O)C2)C[C@H](O)[C@@H]1O[C@H]1C[C@H](O)[C@H](O[C@H]2C[C@H](O)[C@H](O[C@@H]3O[C@H](CO)[C@@H](O)[C@H](O)[C@H]3O)[C@@H](C)O2)[C@@H](C)O1` was -2.28%; that for `CCCCC/C=C\C/C=C\CCCCCCCC(=O)NCCCC(=O)O` was 3.98%; that for `O=C(N[C@H](Cc1ccccc1)C(=O)O)c1sc2cc(F)ccc2c1Cl` was -0.15%. Take `CC(=O)SCCC(=O)N1C(C)CCCC1C(=O)O` (stereo not given): the inhibition in test [1] is 7.82%. Take `C=CC(=O)N1CCC[C@@H](n2c(=O)n(-c3ccc(Oc4ccccc4)cc3)c3c(N)ncnc32)C1`: in test [1], the inhibition was 6.07%. For the compound `NC[C@H]1O[C@H](O[C@H]2[C@H](O)[C@@H](O[C@H]3O[C@H](CO)[C@@H](O)[C@H](N)[C@H]3O)[C@H](N)C[C@@H]2N)[C@H](N)C[C@@H]1O`, the inhibition in test [1] amounted to -5.82%.

As to `CC(C)(C)c1ccc(-c2nc3ccccc3[nH]2)cc1`, in test [1], the inhibition turned out to be 94%. The same measure, in the same setting: under `CO/N=C(\C(=O)N[C@@H]1C(=O)N2C(C(=O)O)=C(C)CS[C@H]12)c1csc(N)n1` stands 1.72%; under `Cc1cccc(C)c1NC(=O)[C@H]1CCCCN1C`, 2.44%.

As to `COCCN(C(=O)c1cc(OC)c(OC)c(OC)c1)c1nc(-c2ccccc2)cs1`, the inhibition in test [1] was determined as -3.54%.

(Values after ChEMBL document CHEMBL4808148, “HDAC6 screening dataset using tau-based substrate in an enzymatic assay yields selective inhibitors and activators” (2021).)
